Experimental data: PubChem BioAssay (NCATS)
Results filed as inconclusive are left out. Activity calls are given as the source filed them. Calls follow the shape of the dose curve; as a rule, active = well fitted curve in the direction sought with a large enough effect; inconclusive = small, poorly fitted or top-dose-only effect, or another doubt; inactive = no such curve, though single readings can be large; an effect the other way counts as inactive or inconclusive.

Tests used:
[1] = biological target: Luciferin 4-monooxygenase (Photinus pyralis) (UniProt P08659); assay: Firefly luciferase counterscreen qHTS: Assay Interference Panel against the NCATS CANVASS Library (AID 1347363); also: series mostly up to about 57 µM
Procedure, shortened: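 Purified P. pyralis luciferase was added to compounds (11-point series) preincubated 15 min at room temperature with substrate containing 0.013 mM D-luciferin and 0.013 mM ATP; luminescence was read after 5 min.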

[2] = KB-8-5-11 Cancer Cell Toxicity qHTS against the NCATS CANVASS Library (AID 1347364); also: nearly all actives have a fitted effect of over 75% in size
Procedure, shortened: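 CellTiter-Glo luminescence after 72 h exposure; 500 KB-8-5-11 cells/well, DMEM/10% FBS, 37C, 5% CO2; compounds in 11-pt qHTS. Follow-up confirmation included medium with 1uM tariquidar.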

[3] = SDT Cancer Cell Toxicity qHTS against the NCATS CANVASS Library (AID 1347365);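 also: SDT canine glioma cells 500 per well in 1536 well plates; series mostly up to about 46 µM; nearly all actives have a fitted effect of over 60% in size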
Procedure, shortened: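 Luminescent ATP read-out (CellTiterGlo) after 72 hr compound exposure of dog glioma SDT cells, 500 per well. Eleven-point titrations; bortezomib titration run alongside as control.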

[4] = KB-3-1 Cancer Cell Toxicity qHTS against the NCATS CANVASS Library (AID 1347366); also: series mostly up to about 46 µM; nearly all actives have a fitted effect of over 75% in size
Procedure, shortened: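 KB-3-1 cells (500 cells/well) in DMEM + 10% FBS were treated with compounds for 72 hr at 37C, 5% CO2. Viability was read as CellTiter-Glo luminescence after 10 minutes at room temperature.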

[5] = qHTS for ATAD5 Agonist screened against the NCATS CANVASS Library (AID 1347367);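 also: luciferase reporter driven by ATAD5 which rises upon DNA damage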
Procedure, shortened: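 HEK293T cells stably carrying an ATAD5-controlled luciferase reporter (2000 cells/well) attached for 5 hr, then received compounds in an 11-point series for 16hr at 37C. Luminescence was read after a 30 min room-temperature reagent step.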

[6] = G06 Cancer Cell Toxicity qHTS against the NCATS CANVASS Library (AID 1347368); also: series mostly up to about 46 µM; nearly all actives have a fitted effect of over 60% in size
Procedure, shortened: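 ATP luminescence (CellTiterGlo) readout of cytotoxicity. Canine G06 glioma cells, 500/well, 72 hr incubation at 37C with compounds; bortezomib titration served as control.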

[7] = MCF7 Cancer Cell Toxicity qHTS against the NCATS CANVASS Library (AID 1347369)
Procedure, shortened: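 MCF7, 500 cells/well; cpds 11-pt qHTS; 72 hr, 37C/5% CO2; CellTiterGlo ATP luminescence.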

[8] = qHTS for ATAD5 Antagonist screened against the NCATS CANVASS Library (AID 1347370);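 also: HEK293T cells carrying an ATAD5 luciferase reporter co-treated with 10 µM 5-fluorouridine; series mostly up to about 46 µM; nearly all actives have a fitted effect of over 65% in size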
Procedure, shortened: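 HEK293T-ATAD5 luc reporter, 2000 cells/well; 5hr attach; cpd + 10 uM 5-FUrd; 16hr 37C, 5% CO2. Readouts: CellTiter-Fluor fluorescence (1hr), then Amplite luciferase luminescence (30min RT).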

[9] = J3T Cancer Cell Toxicity qHTS against the NCATS CANVASS Library (AID 1347371);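 also: J3T is a canine glioma cancer cell line seeded at 500 cells per well; series mostly up to about 46 µM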
Procedure, shortened: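 Dog glioma J3T, 500 cells/well; cpd 11-pt qHTS; 72 hr, 37C/5% CO2; CellTiterGlo ATP luminescence readout.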

[10] = biological target: Nuclear receptor subfamily 1 group I member 3 (Homo sapiens) (UniProt Q14994); assay: qHTS for Constitutive Androstane Receptor (CAR) Antagonist screened against the NCATS CANVASS Library (AID 1347372);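 also: cells stimulated with 50 nM CITCO agonist so inhibition reflects antagonism; series mostly up to about 46 µM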
Procedure, shortened: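 Cells were seeded and left 4hr to attach, then received compound at 11 concentrations and 50 nM CITCO. Following 24hr incubation, fluorescence viability and luciferase luminescence were read sequentially.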

[11] = biological target: Nuclear receptor subfamily 1 group I member 3 (Homo sapiens) (UniProt Q14994); assay: qHTS for Constitutive Androstane Receptor (CAR) Agonist screened against the NCATS CANVASS Library (AID 1347373);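 also: every well also contained 1.5 µM PK11195 alongside the test compound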
Procedure, shortened: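 Luciferase read-out (ONE-Glo, 30 min RT) of CYP2B6-2.2kb promoter activity in double-stable HepG2-hCAR cells after 24hr compound exposure with 1.5uM PK11195 present; viability measured first by CellTiter-Fluor.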

[12] = qHTS for Hypoxia signaling pathway (HIF-1) antagonists against the NCATS CANVASS Library (AID 1347374);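 also: HRE-bla ME-180 cells stimulated with cobalt chloride to stabilize HIF-1alpha; series mostly up to about 38 µM; nearly all actives have a fitted effect of over 60% in size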
Procedure, shortened: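 Beta-lactamase reporter under HRE control in ME-180 cells; CoCl2 stimulus (60 uM solution as added), compounds 11-pt qHTS, 17 h 37C. CCF4 dye 2 h RT, 460/530 nm emission. CellTiter-Glo viability in same wells.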

[13] = qHTS for Hypoxia signaling pathway (HIF-1) agonists against the NCATS CANVASS Library (AID 1347375)
Procedure, shortened: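 Read-out: beta-lactamase FRET (CCF4-AM, ex 405, em 460 and 530 nm) after 2 h at room temperature. ME-180 cells stably carrying HRE-bla were treated 17 h at 37C with compounds in an 11-point concentration series.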

[14] = qHTS for H2AX Agonists against the NCATS CANVASS Library (AID 1347378)
Procedure, shortened: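 CHO-K1 cells were plated overnight at 37C, then exposed to compounds (concentration series, 0.76% DMSO final) for 3 hr at 37C. Lysates received Eu-cryptate anti-pH2AX (S139) and d2 anti-H2AX antibodies; after 24 hr at room temperature, TR-FRET 665/620 nm ratio was read.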

[15] = qHTS for Inflammasome Signaling Inhibitors: IL-1-beta AlphaLISA screen against the NCATS CANVASS Library (AID 1347379);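 also: human THP-1 cells primed with LPS then triggered with ATP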
Procedure, shortened: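 THP-1, 1 hr compound pre-incubation, then LPS 250 ng/mL + ATP 1.25 mM (final); 16 hr total with compound; IL-1B AlphaLISA, ex 680/em 615 nm; 11-point qHTS, up to 57.5 uM final.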

[16] = Inflammasome Signaling qHTS Counterscreen: IL-1-beta AlphaLISA counterscreen against the NCATS CANVASS Library (AID 1347381);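 also: cell-free check with purified IL-1β in medium and no THP-1 cells; series mostly up to about 57 µM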
Procedure, shortened: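 Here, no cellular stimulation occurs; compounds in an 11-point series meet 4 pg purified IL-1-beta directly. Bead-based AlphaLISA detection follows (1 h acceptor/antibody, then 30 min donor, dark, room temperature), with excitation at 680 nm.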

[17] = Cytotoxicity qHTS for assessment of Hepg2 cells membrane integrity screened against the NCATS CANVASS Library (AID 1347387)
Procedure, shortened: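 LDH release read by fluorescence (560 nm ex/590 nm em) after CytoTox-ONE addition and 10 min RT; signal tracks lysed cells. HepG2, 2000 cells/well, plated overnight; compound 5 hr, 37C, 5% CO2, final 0.59 nM - 46 uM, 11 points.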

[18] = qHTS for Activators of p53 Stress Response Pathway screened against the NCATS CANVASS Library (AID 1347388)
Procedure, shortened: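 p53RE-bla HCT-116 cells (4000/well) were plated 5 h at 37C, exposed to compounds for 16 h at 37C over an 11-point concentration series, then loaded with CCF4 for 2 h at room temperature; 460/530 nm emission ratio read.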

[19] = qHTS assay for small molecule disruptors of mitochondrial membrane potential screened against the NCATS CANVASS Library (AID 1347389); also: series mostly up to about 46 µM; nearly all actives have a fitted effect of over 60% in size
Procedure, shortened: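 Red/green fluorescence ratio read-out: J-aggregates ex 540/em 590 nm, monomers ex 490/em 535 nm. HepG2, 1 hr compound treatment, then 30 min Mito-MPS dye at 37C. 11-pt qHTS concentration series.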

[20] = qHTS for activators of Nrf2/ARE signaling pathway screened against the NCATS CANVASS Library (AID 1347391); also: nearly all actives have a fitted effect of over 60% in size
Procedure, shortened: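 HepG2 ARE-bla; cpd 11-pt qHTS, 16 h 37C/5% CO2; CCF4 substrate 2 h RT; read ex 405 / em 460 + 530 nm. Viability by CellTiter-Glo luminescence, 30 min RT.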

[21] = qHTS for activators of dead-cell proteases activity screened against the NCATS CANVASS Library (AID 1347392);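 also: luminescence from protease leaking out of membrane-damaged cells cleaving impermeant substrate; rising signal means more cytotoxicity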
Procedure, shortened: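 Cytotoxicity in HepG2 cells was assessed by released protease cleaving AAF-aminoluciferin, with luminescence as signal. Exposure lasted 5 h at 37C across an 11-point series.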

[22] = Vero-766 cells viability qHTS against the NCATS CANVASS Library: Counterscreen for Zika virus inhibition assay (AID 1347394)
Procedure, shortened: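 Uninfected Vero 766 (African green monkey) cells, 1000/well, attached overnight, then exposed 72 h at 37C to compounds (11-point qHTS). Viability read by CellTiter-Glo luminescence; media-only wells served as 100% inhibition.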

[23] = qHTS for inhibitors of Wild type Zika virus screened against the NCATS CANVASS Library (AID 1347396);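 also: ATP luminescence of surviving cells so rescue from viral cell killing; series mostly up to about 46 µM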
Procedure, shortened: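 Protection against wild-type Zika cytopathic effect is measured in African green monkey Vero 766 cells exposed to an 11-point compound series. Surviving cells are quantified by CellTiter Glo luminescence after 72 h.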

Measured: Potency

Nuclear receptor subfamily 1 group I member 3 (Homo sapiens), sequence (Q14994 whole entry, looked up): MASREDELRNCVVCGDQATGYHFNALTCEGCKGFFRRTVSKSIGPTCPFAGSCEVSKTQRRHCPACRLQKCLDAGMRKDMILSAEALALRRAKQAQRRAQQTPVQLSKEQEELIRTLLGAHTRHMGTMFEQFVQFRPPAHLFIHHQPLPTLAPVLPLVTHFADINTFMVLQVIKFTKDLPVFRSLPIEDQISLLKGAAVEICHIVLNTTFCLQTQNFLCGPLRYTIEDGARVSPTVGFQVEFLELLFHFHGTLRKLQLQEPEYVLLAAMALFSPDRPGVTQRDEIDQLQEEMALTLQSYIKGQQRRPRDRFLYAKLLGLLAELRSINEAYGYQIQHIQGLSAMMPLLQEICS
Luciferin 4-monooxygenase (Photinus pyralis), sequence (P08659 whole entry, looked up): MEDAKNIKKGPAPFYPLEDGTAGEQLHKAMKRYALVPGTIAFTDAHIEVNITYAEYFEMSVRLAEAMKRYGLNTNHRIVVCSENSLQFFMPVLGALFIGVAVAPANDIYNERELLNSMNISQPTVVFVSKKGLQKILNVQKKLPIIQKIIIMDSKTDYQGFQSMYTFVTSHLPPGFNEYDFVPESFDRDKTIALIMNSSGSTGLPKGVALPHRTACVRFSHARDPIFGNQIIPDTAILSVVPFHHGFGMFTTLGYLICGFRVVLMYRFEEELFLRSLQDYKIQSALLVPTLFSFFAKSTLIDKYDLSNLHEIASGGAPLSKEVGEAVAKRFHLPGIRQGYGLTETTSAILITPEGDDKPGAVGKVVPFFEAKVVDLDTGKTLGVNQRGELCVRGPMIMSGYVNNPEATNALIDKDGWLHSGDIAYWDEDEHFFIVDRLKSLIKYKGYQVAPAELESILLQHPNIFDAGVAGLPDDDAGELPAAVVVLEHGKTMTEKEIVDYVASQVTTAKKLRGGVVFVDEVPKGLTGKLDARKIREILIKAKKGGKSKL

O=C(OC1Cc2c(O)cc(O)cc2OC1c1cc(O)c(O)c(O)c1)c1cc(O)c(O)c(O)c1 (stereo not drawn)
inactive: all assays above
